Measurements from PubChem BioAssay.
Calls of active or inactive are those of the source.

What was measured:
[1] = E. coli DRC41 culture turbidity changes, primary screen, E. coli filamentation inducer project, strain DRC41, OD650, 48 h (AID 1152);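 further: E. coli MC1000 strain DRC41 lacking acrAB efflux pump and sulA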; settings: E. coli DRC41 (acrAB sulA), higher = more signal, called active from +8 up or from −8 down
[2] = small-molecule binders of probe aLefty1, primary screen, biochemical, small-molecule microarray, 635/667 nm fluorescence (AID 1153); settings: higher = more signal;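 further: score merges spot fluorescence with signal-to-noise ratio from the scanned slide images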
[3] = PSAC antagonists in infected red cells, primary screen, cell-based, P. falciparum Indochina, OD700, 1 h (AID 1154); settings: P. falciparum Indochina infected RBC osmotic lysis, higher = more signal, called active from +8 up or from −8 down
[4] = PSAC antagonists in infected red cells, primary screen, cell-based, P. falciparum Indochina, OD700, 2 h (AID 1155);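 further: lysis reports solute entry through the parasite surface anion channel PSAC; channel blockers reduce lysis of infected cells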; settings: P. falciparum Indochina infected erythrocytes, osmotic lysis OD700; higher = more signal, called active from +8 up or from −8 down
[5] = osmotic lysis modulators in infected erythrocytes, primary screen, PSAC antagonist project, cell-based, P. falciparum Indochina, OD700, 3 h (AID 1156); settings: higher = more signal, called active from +8 up or from −8 down
[6] = PSAC antagonists in infected red cells, primary screen, cell-based, P. falciparum Indochina, OD700, 18 h (AID 1157); settings: P. falciparum Indochina infected erythrocytes, osmotic lysis OD700, 18 h; higher = more signal, called active from +8 up or from −8 down
[7] = modulators of S6 phosphorylation in cells, primary screen, cell-based, A549, cytoblot, luminescence, serum-stimulated (AID 1158); settings: A549 phospho-S6 cytoblot, 5 h, higher = more signal;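 further: serum-stimulated A549 lung adenocarcinoma cells; signal is phosphorylated S6 detected by cytoblot immunostaining with HRP secondary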
[8] = biological target: NADPH oxidase 2 (Homo sapiens) (UniProt P04839); assay: NOX2-dependent H2O2 signal modulators, primary screen, NOX inhibitor project, cell-based, HEK293-NOX2, PMA-stimulated, Amplex Red fluorescence (AID 1159); settings: 45 min, higher = more signal, called active from +8 up or from −8 down; further: test concentration not given here
[9] = biological target: NADPH oxidase 4 (Homo sapiens) (UniProt Q9NPH5); assay: NOX4-dependent H2O2 signal modulators, primary screen, NOX inhibitor project, cell-based, HEK293-NOX4, tetracycline-induced, Amplex Red fluorescence (AID 1160); settings: 45 min, higher = more signal, called active from +8 up or from −8 down
[10] = biological target: NADPH oxidase 5 (Homo sapiens) (UniProt Q96PH1); assay: NOX5-dependent H2O2 signal modulators, primary screen, NOX inhibitor project, cell-based, HEK293-NOX5, Amplex Red fluorescence (AID 1161); settings: HEK293-NOX5, ionomycin, 45 min, higher = more signal
[11] = A549 cell viability effects, profiling panel, calcein-AM fluorescence, 48 h, basal (AID 1162); settings: higher = more signal; further: test concentration not given here
[12] = adipocyte viability effects, profiling panel, cell-based, 3T3-L1 adipocytes, calcein-AM fluorescence, 48 h, basal (AID 1163); settings: 3T3-L1 adipocytes viability, higher = more signal; further: test concentration not given here
[13] = HepG2 cell viability effects, profiling panel, calcein-AM fluorescence, 48 h, basal (AID 1164); settings: higher = more signal; further: test concentration not given here
[14] = MM1S cell viability effects, profiling panel, calcein-AM fluorescence, 48 h, basal (AID 1165); settings: higher = more signal;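 further: viability of MM1S multiple myeloma cells under basal unstimulated conditions; test concentration not given here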
[15] = basal RPMI8226 viability, no added stimulus, profiling panel, cell-based, calcein-AM fluorescence, 48 h, PK04 Diversity Set (AID 1166); settings: RPMI8226 myeloma viability, higher = more signal;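 further: cells grown under basal conditions without added stimulus; test concentration not given here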
[16] = basal HepG2 mitochondrial membrane potential changes, profiling panel, cell-based, JC-1 fluorescence, 24 h, 100 nL compound (AID 1167); settings: higher = more signal; further: test concentration not given here
[17] = basal 3T3-L1 adipocyte mitochondrial potential changes, profiling panel, cell-based, JC-1 fluorescence, 3T3-L1 adipocytes, 24 h, 100 nL compound (AID 1168); settings: JC-1 mitochondrial fluorescence, higher = more signal, called active from +8 up or from −8 down; further: test concentration not given here
[18] = basal RPMI8226 mitochondrial membrane potential changes, profiling panel, cell-based, JC-1 fluorescence, 24 h, 100 nL compound (AID 1169); settings: RPMI8226 myeloma, JC-1 mitochondrial potential fluorescence, higher = more signal; further: test concentration not given here
[19] = basal MM1S mitochondrial membrane potential changes, profiling panel, cell-based, JC-1 fluorescence, 24 h, 100 nL compound (AID 1170); settings: higher = more signal; further: test concentration not given here
[20] = A549 lung cancer cell viability effects, profiling panel, resazurin fluorescence, 24 h, PK04 Diversity Set (AID 1171); settings: higher = more signal, called active from +8 up or from −8 down; further: test concentration not given here

Sequence of NADPH oxidase 5 (Homo sapiens) (Q96PH1 whole entry, looked up): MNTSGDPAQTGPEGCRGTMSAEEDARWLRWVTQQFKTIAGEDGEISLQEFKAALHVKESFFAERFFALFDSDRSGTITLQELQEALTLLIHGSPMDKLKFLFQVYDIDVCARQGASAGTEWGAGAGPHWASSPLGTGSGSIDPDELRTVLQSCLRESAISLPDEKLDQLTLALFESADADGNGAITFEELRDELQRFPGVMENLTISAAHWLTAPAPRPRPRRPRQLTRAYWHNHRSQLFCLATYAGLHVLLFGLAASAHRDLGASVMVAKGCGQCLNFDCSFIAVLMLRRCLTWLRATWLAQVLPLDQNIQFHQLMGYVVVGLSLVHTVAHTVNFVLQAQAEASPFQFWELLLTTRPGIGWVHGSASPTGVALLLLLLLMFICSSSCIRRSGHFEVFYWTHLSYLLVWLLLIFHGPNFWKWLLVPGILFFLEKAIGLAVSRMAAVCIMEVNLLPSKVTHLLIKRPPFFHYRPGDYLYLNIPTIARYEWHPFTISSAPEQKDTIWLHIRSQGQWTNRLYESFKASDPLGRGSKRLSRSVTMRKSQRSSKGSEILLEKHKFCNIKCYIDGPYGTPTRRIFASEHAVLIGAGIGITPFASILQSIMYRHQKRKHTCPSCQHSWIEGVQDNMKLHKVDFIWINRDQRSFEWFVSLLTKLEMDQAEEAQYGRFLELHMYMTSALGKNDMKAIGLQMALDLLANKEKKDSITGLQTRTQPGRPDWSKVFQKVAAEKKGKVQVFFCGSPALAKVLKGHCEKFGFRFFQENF
Sequence of NADPH oxidase 4 (Homo sapiens) (Q9NPH5 whole entry, looked up): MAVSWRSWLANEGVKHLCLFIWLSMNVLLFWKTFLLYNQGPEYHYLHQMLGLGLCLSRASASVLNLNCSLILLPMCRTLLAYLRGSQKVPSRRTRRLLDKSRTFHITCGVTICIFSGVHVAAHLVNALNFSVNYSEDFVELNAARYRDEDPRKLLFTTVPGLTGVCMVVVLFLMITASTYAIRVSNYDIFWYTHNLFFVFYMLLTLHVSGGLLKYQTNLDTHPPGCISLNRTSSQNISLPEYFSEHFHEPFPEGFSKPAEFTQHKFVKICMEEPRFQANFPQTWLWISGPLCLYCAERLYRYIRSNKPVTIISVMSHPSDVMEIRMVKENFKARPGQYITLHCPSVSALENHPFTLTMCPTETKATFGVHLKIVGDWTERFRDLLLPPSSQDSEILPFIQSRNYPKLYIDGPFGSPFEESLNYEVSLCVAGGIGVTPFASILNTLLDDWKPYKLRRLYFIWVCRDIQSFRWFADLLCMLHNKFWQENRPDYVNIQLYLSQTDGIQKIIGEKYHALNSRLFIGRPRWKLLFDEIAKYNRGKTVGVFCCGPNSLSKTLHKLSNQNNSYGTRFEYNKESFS
Sequence of NADPH oxidase 2 (Homo sapiens) (P04839 whole entry, looked up): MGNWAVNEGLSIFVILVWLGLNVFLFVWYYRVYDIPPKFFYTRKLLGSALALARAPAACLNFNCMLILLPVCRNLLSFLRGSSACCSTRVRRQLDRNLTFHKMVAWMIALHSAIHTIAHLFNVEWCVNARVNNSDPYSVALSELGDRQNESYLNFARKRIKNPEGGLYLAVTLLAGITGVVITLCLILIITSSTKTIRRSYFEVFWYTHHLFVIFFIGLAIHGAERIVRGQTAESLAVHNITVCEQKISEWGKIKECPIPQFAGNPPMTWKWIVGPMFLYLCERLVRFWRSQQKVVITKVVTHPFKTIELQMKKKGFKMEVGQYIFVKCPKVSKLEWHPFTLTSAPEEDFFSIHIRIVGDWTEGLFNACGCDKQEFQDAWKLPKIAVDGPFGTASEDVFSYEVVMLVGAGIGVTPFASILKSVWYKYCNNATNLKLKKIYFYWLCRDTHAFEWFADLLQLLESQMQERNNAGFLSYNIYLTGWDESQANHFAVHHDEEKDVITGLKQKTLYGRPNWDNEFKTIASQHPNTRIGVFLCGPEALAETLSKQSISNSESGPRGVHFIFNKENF

| SMILES | z-score [1] | composite z-score [2] | z-score [3] | z-score [4] | z-score [5] | z-score [6] | z-score [7] | z-score [8] | z-score [9] | z-score [10] | z-score [11] | z-score [12] | z-score [13] | z-score [14] | z-score [15] | z-score [16] | z-score [17] | z-score [18] | z-score [19] | z-score [20] |
| --- | --- | --- | --- | --- | --- | --- | --- | --- | --- | --- | --- | --- | --- | --- | --- | --- | --- | --- | --- | --- |
| C=CCOC(=O)[C@@H]1[C@H]2C(=O)O[C@H](c3ccccc3)[C@H](c3ccccc3)N2[C@H](c2ccc(OCCOC(=O)[C@@H]3C[C@@H]4C(=O)N[C@@H](Cc5ccccc5)C(=O)N4[C@@H]3c3cccc(OCCO)c3)cc2)[C@@]12C(=O)Nc1ccc(I)cc12 | 0.264 (inactive) | 0.706 | 9.36 (active) | 2.8 (inactive) | 2.09 (inactive) | 1.31 (inactive) | -0.479 | 1.03 (inactive) | -1.02 (inactive) | 0.727 | -1.15 | 0.185 | -0.0074 | 0.359 | -1.1 | -1.57 | 0.235 (inactive) | -0.505 | -1.14 | 0.789 (inactive) |
| O=C1O[C@H](c2ccccc2)[C@H](c2ccccc2)N2[C@H]1[C@@H](C(=O)Nc1nc3ccccc3s1)[C@]1(C(=O)Nc3ccccc31)[C@H]2c1ccc(O)cc1 | -0.626 (inactive) | -0.294 | 1.53 (inactive) | 2.51 (inactive) | 0.486 (inactive) | 1.69 (inactive) | 0.192 | 0.844 (inactive) | 0.479 (inactive) | 0.201 | -0.167 | 0.657 | -1.99 | -3.38 | -4.51 | -3.78 | 0.032 (inactive) | -1.12 | -0.564 | -0.358 (inactive) |
| CCCC[C@@H]1C[C@H]1[C@@H](NC(=O)c1ccc(-c2ccccc2)cc1)c1ccc(-c2ccccc2)cc1 | -2.4 (inactive) | 0.0341 | 2.15 (inactive) | 0.275 (inactive) | 1.68 (inactive) | 0.446 (inactive) | -0.456 | -1.32 (inactive) | -2 (inactive) | -0.619 | -1.78 | 0.441 | -0.997 | -2.17 | -2.33 | -0.922 | -0.949 (inactive) | 0.196 | -0.391 | 0.719 (inactive) |
| C[C@H]1NC(=O)[C@H](Cc2ccccc2)NC(=O)[C@@]23C(=O)N[C@@H](Cc4ccccc4)C2[C@H](C)[C@@]2(C)O[C@H]2C3/C=C/C/C=C\CNC1=O (stereo not given in full) | 0.806 (inactive) | -0.193 | 2.27 (inactive) | 0.142 (inactive) | -0.112 (inactive) | 0.501 (inactive) | 0.423 | -0.287 (inactive) | -1.42 (inactive) | -0.197 | 1.1 | 0.827 | 0.514 | -0.0775 | -1.27 | 0.542 | 0.342 (inactive) | 0.0827 | 0.782 | 0.229 (inactive) |
| O=C1N(CCS(=O)(=O)c2ccccc2)Cc2ccccc2[C@H]2OC(c3ccc(OCCCO)cc3)=N[C@@]12CCS(=O)(=O)c1ccccc1 | -0.0143 (inactive) | 0.197 | 31.1 (active) | 28.4 (active) | 3.2 (inactive) | 6.48 (inactive) | 0.834 | 0.644 (inactive) | 1.5 (inactive) | 0.357 | 1.02 | 1.46 | 1.19 | 0.222 | 0.117 | 0.0737 | 0.557 (inactive) | -0.81 | -0.848 | 0.908 (inactive) |
| C=CCOC(=O)[C@H]1[C@@H]2C(=O)O[C@@H](c3ccccc3)[C@@H](c3ccccc3)N2[C@@H](c2ccc(OCCOC(=O)[C@@H]3C[C@@H]4C(=O)N5CCC[C@H]5C(=O)N4[C@@H]3c3ccc(O)cc3)cc2)[C@]12C(=O)Nc1ccccc12 | 0.891 (inactive) | 0.137 | 2.72 (inactive) | 1.04 (inactive) | 2.96 (inactive) | 0.668 (inactive) | 0.193 | 1.64 (inactive) | 1.21 (inactive) | 1.57 | 0.924 | 0.038 | -0.139 | 0.603 | 0.876 | -1.42 | 1.74 (inactive) | -0.212 | -0.786 | 0.362 (inactive) |
| COC(=O)[C@@]1(Cc2ccccc2)[C@H]2c3cc(C(=O)N(C)C)n(Cc4c(-c5ccccc5)noc4C)c3C[C@H]2CN1C(=O)c1ccccc1 | -2.11 (inactive) | 0.324 | 2.98 (inactive) | 1.2 (inactive) | 0.57 (inactive) | 1.11 (inactive) | -0.505 | 0.931 (inactive) | 1.32 (inactive) | 1.1 | -0.914 | -1 | -1.41 | -1.05 | -1.09 | 2.14 | -1.05 (inactive) | 0.168 | -0.822 | -0.702 (inactive) |
| CCCCC=C[C@@H](NC(=O)c1cccs1)c1ccccc1 | -1.05 (inactive) | 0.762 | 4.38 (inactive) | 0.669 (inactive) | 0.66 (inactive) | 1.38 (inactive) | 0.221 | -0.99 (inactive) | -0.568 (inactive) | 1.18 | -2.03 | -0.906 | -1.92 | -1.66 | -4.69 | -0.503 | 0.482 (inactive) | -0.817 | -1.73 | -1.49 (inactive) |
| Cc1cc(C)c(C(O)C2C=CC3C(=O)N(c4ccccc4)C(=O)C3N2Nc2ccc(C#N)cc2)c(C)c1 (stereo not given) | -0.197 (inactive) | 0.938 | 7.4 (inactive) | 1.27 (inactive) | 0.742 (inactive) | 1.27 (inactive) | -0.649 | 0.0492 (inactive) | -2.68 (inactive) | -2.1 | 0.0841 | -1.06 | 1.33 | -0.448 | -0.127 | -1.71 | -1.51 (inactive) | 0.211 | -0.308 | 0.0763 (inactive) |
